Screening data: PubChem BioAssay, National Center for Advancing Translational Sciences (NCATS)
The list is not random: actives were taken first. Their share in the collection is about 7.6%.
KB-V1 MDR tox: KB-V1 MDR subline cytotoxicity; Potency, µM (series often up to 46.1 µM), most hits filed as cytotoxic; 3.4% of 400,000 active; KB-V1 MDR cells viability, CellTiter-Glo, 72 h; further: potency means the concentration at half of the fitted maximal effect; on the % scale 0 is the no-effect control and ±100 the full control effect; nearly all actives have a fitted effect of over 60% in size
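Readout: CellTiter-Glo luminescence, 10 min after addition. Cells: KB-V1 MDR subline, 72 h at 37 degrees C with compound. Analysis: corrected, normalized data fitted to concentration-effect curves.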
KCNH2 3.1 block: inhibitors of human KCNH2 3.1 potassium channel isoform; AID 720553; 0.95% of 340,000 active; activity change, % (tested at about 1.8 µM); U2OS KCNH2 3.1, thallium flux FluxOr; active compounds read low;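 active means maximum activity change below -70%; inconclusive means maximum activity change from -70% to -50%; inactive means maximum activity change above -50%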;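 further: thallium influx rate constant from kinetic fluorescence after stimulation buffer; on the % scale 0 is the no-effect control and ±100 the full control effect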
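Steps: virus added to U2OS suspension (4 h, RT, dark); medium with 10% FBS added, cells plated, 37 C overnight; FluxOr/Red40 loading buffer 45 min RT; stimulation buffer, 2 min kinetic read; rate constant normalized.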
hERG WT inh: inhibitors of human wildtype KCNH2 potassium channel | U2OS, BacMam KCNH2, thallium flux FluxOr; active compounds read low | activity change, % at 1.84 µM | 0.37% of 340,000 active;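 active means maximum activity change below -70%; inconclusive means maximum activity change between -70% and -50%; inactive means maximum activity change above -50%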; further: on the % scale 0 is the no-effect control and ±100 the full control effect
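U2OS cells were transduced with wild-type KCNH2 virus (2.03 x 10^8 / mL) for 4 h at room temperature, then cultured overnight at 37 C. Thallium flux was read with FluxOr dye. Rate constants were normalized to DMSO controls.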
MCF10A rerep: inducers of DNA re-replication in MCF 10A breast cells; MCF 10A DNA re-replication, Hoechst nuclear intensity, 48 h; Potency, µM (top dose mostly 46.1 µM), without a hit: at the top dose activity, positive = re-replication, most hits filed as activators; 2.9% of 350,000 active; further: potency means the concentration at half of the fitted maximal effect; % of control where 0% means no effect; nearly all actives have a fitted effect of over 50% in size
SW480 rereplic: induces DNA re-replication in SW480 colon adenocarcinoma cells; SW480 DNA re-replication, Hoechst DNA content imaging, 48 h; AID 624297; 1.8% of 340,000 active; Potency, µM (doses to about 46.1 µM), inactives show at the top dose re-replication activation, actives largely listed as activators; further: potency means the concentration at half of the fitted maximal effect; % of control where 0% means no effect; nearly all actives have a fitted effect of over 55% in size
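Image-based DNA-content assay: after two days of treatment, nuclei were labelled with the DNA dye Hoechst and imaged, and hits were compounds raising the count of nuclei showing high fluorescence intensity.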
KB-3-1 cytotox: kills parental KB-3-1 adenocarcinoma cells | KB-3-1 viability, CellTiter-Glo ATP luminescence, 72 h | Potency, µM (titrated, usually from 46.1 µM), actives largely listed as cytotoxic | AID 1347075 | 1.4% of 400,000 active; further: potency means the concentration at half of the fitted maximal effect; on the % scale 0 is the no-effect control and ±100 the full control effect; nearly all actives have a fitted effect of over 60% in size
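Luminescent ATP read-out (CellTiter-Glo) measures survival of drug-naive KB-3-1 cells after 72 h compound exposure at 37 °C. Titration series was screened from lowest to highest concentration, with DMSO vehicle plates as background controls.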
The depositor's hits bear a star; i = inactive; ? = inconclusive; · = no result given; ! = not active in a repeat; [ ] = another dose, or the depositor's remark. Unless noted, the call rests on the fitted dose curve; in most records, active means well fitted curve in the direction sought with a large enough effect; inconclusive means small, poorly fitted or top-dose-only effect, or another doubt; inactive means no such curve, though single readings can be large; an effect the other way counts as inactive or inconclusive.

SMILES | KB-V1 MDR tox | KCNH2 3.1 block | hERG WT inh | MCF10A rerep | SW480 rereplic | KB-3-1 cytotox
COc1ccccc1CNC(=O)c1cn(C)c2ccc(S(=O)(=O)N3CCC(C)CC3)cc2c1=O | i | · | · | · | · | i
Cc1cc2n(n1)C(c1cn(-c3ccccc3)nc1C)Nc1ccccc1-2 (stereo unspecified) | i | -136.3* | -125.4* | 12.5% | -5.1% | i
Cc1cc(C)n2nc(-c3ccc(Cl)cc3)nc2n1 | ? | · | · | · | · | i
Cc1cc(C)n(C2CC(=O)N(c3ccc(Cl)c(Cl)c3)C2=O)n1 (stereo unspecified) | i | 0.2 | 0.1 | -1.0% | -0.6% | i
CCC(=O)[C@@]1(C)[C@H](C)C[C@H]2[C@@H]3CCC4=CC(=O)C=C[C@]4(C)[C@H]3[C@@H](O)C[C@@]21C | ? | -22.4 | -12.8 | ? | 1.4% | i
Cc1cc(C)c(S(=O)(=O)Oc2ccccc2[N+](=O)[O-])c(C)c1 | 14.6µM* | · | 56.9 | 6.51µM* | 20.6µM* | i
CCOC(=O)N1CCN(S(=O)(=O)c2ccc(C(=O)NNc3nc4c(C)cccc4s3)cc2)CC1 | i | 4.0 | -4.6 | ? | ? | ?
Cc1ccccc1OCc1nnc(SCc2cc(=O)[nH]c3ccccc23)n1-c1ccccc1 | 16.4µM* | 1.2 | -1.7 | ? | ? | ?
COc1ccc(C(C#N)=Cc2ccccc2OC)cc1 | 8.2µM* | -5.8 | 5.9 | · | · | 16.4µM*
COCCn1c(-c2ccccc2)cnc1SCC(=O)Nc1cccc2ccccc12 | 5.17µM* | -18.5 | -3.7 | ? | 8.1% | i
COc1ccc(S(=O)(=O)N2CCC(n3cnc4cc(C(F)(F)F)ccc43)CC2)cc1 | i | -85.8* | -87.3* | 21.9% | -1.3% | i
COc1ccc(-c2nnc(SCC(=O)N3CCC(C)CC3)o2)cc1 | i | · | · | · | · | i
COc1ccc2sc(-c3ccc(N(C)C)cc3)c(C#CCCO)c2c1 | ? | 11.1 | 23.4 | ? | 4.11µM* | ?
COc1cc(CNCc2ccccn2)ccc1OCC(=O)NC1CCCCC1 | 20.6µM* | 7.0 | -16.1 | -0.4% | -67.1% | i
CNC(=O)NC(=O)C(C)OC(=O)c1c2c(nc3ccccc13)/C(=C/c1cccs1)CC2 (stereo unspecified) | 5.17µM* | -2.7 | 3.0 | ? | ? | ?
COc1ccc(-c2sc3cc(OC)c(OC)cc3c2C#CC(C)(C)O)cc1 | i | 15.7 | 4.7 | ? | -1.4% | i
O=C(C1COc2cc(S(=O)(=O)Nc3ccc(Cl)cc3)ccc2O1)N1CCCC1 (stereo unspecified) | i | · | · | · | · | i
COc1ccc(NC(=O)c2cc(-c3ccccc3OC)on2)cc1 | 1µM* | -28.6 | 5.5 | ? | 3.55µM* | 3.98µM*
CCCCNC(=S)N(C)/N=C/c1ccc(OCC(=O)Nc2ccc(OC)cc2)c(OC)c1 | ? | 18.8 | -10.9 | 25.3% | ? | i
Cc1ccc(NC(=O)C2CCN(S(C)(=O)=O)CC2)cc1 | i | -3.0 | -19.6 | -1.9% | -11.5% | i
CC(C)OC(=O)c1cccc(NC(=O)c2ccccc2)c1 | 11.6µM* | -1.2 | 5.4 | ? | 6.1% | i
COc1cc(C=O)cc(OC)c1[N+](=O)[O-] | i | · | · | · | · | i
c1ccc2nc(-c3ccc(N4CCOCC4)cc3)ccc2c1 | i | -9.1 | -13.4 | -182.2%[0.0737 µM] | -8.8% | i
COC(=O)[C@@]1(Cc2ccc(OC)cc2)[C@@H]2C(=CC(=O)[C@H]2CC(=O)C(=O)N2CCCC2)CN1C(=O)c1ccccc1 | ? | 4.6 | -0.1 | 23.1µM* | ? | 9.2µM*
CCOc1cc(CNCc2ccccc2)ccc1OCC(=O)NC1CCCCC1 | · | -2.9 | 15.9 | 26.2% | ? | ·
SMILES | KB-V1 MDR tox | KCNH2 3.1 block | hERG WT inh | MCF10A rerep | SW480 rereplic | KB-3-1 cytotox
CCOC(=O)CNC(=S)N(Cc1ccccc1F)C1CCCCC1 | ? | -5.6 | -17.2 | 9.5% | ? | i
O=C(Cn1c(=O)n(-c2ccccc2)c(=O)c2ccc(C(=O)NCc3ccc4c(c3)OCO4)cc21)Nc1ccc(F)c(Cl)c1 | i | · | · | · | · | i
CCCCNC(=O)COC(=O)c1c2c(nc3ccccc13)/C(=C/c1cccs1)CC2 | ? | -10.5 | 1.6 | 3.26µM* | 5.17µM* | i
COc1ccc(C(=O)NC(Nc2ccc(C)cc2)C(Cl)(Cl)Cl)cc1 (stereo unspecified) | 14.6µM* | -11.1 | -31.4 | 5.3% | -7.7% | ?
COc1ccc(S(=O)(=O)N2CCCCC2c2cc(C(=O)NCc3cccnc3)no2)cc1 (stereo unspecified) | i | · | · | · | · | i
COc1cc(C=c2c3ccccc3n3c2cc(-c2ccccc2)[n+]3C)cc(OC)c1OC | ? | -7.1 | 0.1 | ? | ? | ?
Cc1c2c(nc3nc4ccccc4n13)CC(C)(C)CC2=O | 14.6µM* | 12.5 | -1.5 | 3.0% | -12.0% | i
COc1ccccc1NC(=O)C(C)N1C(=O)C2CCCCC2C1=O (stereo unspecified) | i | 12.0 | -0.3 | 1.0% | -12.8% | i
O=C(N/N=C/c1c(O)ccc2ccccc12)c1cccc(C(F)(F)F)c1 | i | -0.3 | -16.8 | 4.61µM* | ? | ?
O=C(O)c1ccc(N/N=C/c2ccc3c(c2)OCO3)cc1 | ? | 13.8 | 16.0 | 3.2% | 9.9% | 20.6µM*
O=[N+]([O-])c1ccc(N2CCN(Cc3ccccc3)CC2)c(S(=O)(=O)N2CCOCC2)c1 | i | -73.0* | -43.2 | -5.8% | 17.9% | i
CCOC(=O)C1(Cc2cccc(OC)c2)CCN(Cc2cccc(OC)c2O)CC1 | 5.17µM* | -19.7 | 47.5 | ? | 19.6% | ?
CSc1cc(-c2ccc(Cl)cc2)c(C(=O)NC(C)C)s1 | i | 2.9 | -0.8 | ? | ? | i
N#Cc1c(NC(=O)CCN2C(=O)c3ccccc3C2=O)oc(-c2ccccc2)c1-c1ccccc1 | i | -12.2 | -11.5 | 2.0% | -14.8% | i
CN(c1ccc(/C=C/c2ccccc2)cc1)P1(=O)NCCCO1 (stereo unspecified) | i | · | · | · | · | i
CC(C)(C)C(=O)Nc1cc(NC(=O)C(C)(C)C)cc(C(=O)Nc2c[nH]c(=O)[nH]c2=O)c1 | i | -11.1 | -7.8 | ? | -18.2% | i
CCOCCCn1c(=NC(=O)c2ccco2)c(C(=O)OCC)cc2c(=O)n3cccc(C)c3nc21 | ? | -3.7 | 0.1 | ? | 1.64µM* | i
O=C(O)CCC(=O)N1CCN(c2nc(-c3ccccc3)c3ccccc3n2)CC1 | i | -5.0 | 5.0 | 20.6µM* | -5.2% | i
CC(c1nnc(SCC(=O)Nc2cccnc2Cl)n1-c1ccccc1)N(C)C (stereo unspecified) | ? | 28.5 | 4.6 | 10.0% | 5.2% | i
CCOC(=O)C1CCN(c2cc(C)nc3cc(-c4cccc(F)c4)nn23)CC1 | i | -7.3 | -5.4 | 4.11µM* | ? | i
